This is part of a sample that, as a whole, favours compounds with a hit. Of some 83,000 tested, about 20% had one in any assay.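 96-well plates, one dose, 48 hours. Percent growth reported; active if below 10.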 Unmarked numbers belong to inactive results. The source made the active and inactive calls.
What was measured:
Assay in all cases: NCI-60 one-dose screen, 48 h (100 = growth as untreated, 0 = no growth, -100 = all killed)
Conditions in all cases: 10 µM unless noted
[1] = tested on: SR leukemia
[2] = tested on: OVCAR-8 ovarian
[3] = tested on: OVCAR-5 ovarian
[4] = tested on: OVCAR-4 ovarian
[5] = tested on: SK-OV-3 ovarian
[6] = tested on: IGROV1 ovarian
[7] = tested on: HS 578T breast
[8] = tested on: NCI/ADR-RES ovarian
[9] = tested on: OVCAR-3 ovarian

| SMILES | growth [1] | growth [2] | growth [3] | growth [4] | growth [5] | growth [6] | growth [7] | growth [8] | growth [9] |
| --- | --- | --- | --- | --- | --- | --- | --- | --- | --- |
| CN1CCN(C2=C(Cl)C(=O)c3ccccc3C2=O)CC1 | 24.3% | 67.1% | 119% | 84% | 102% | 60.7% | 27.8% | 69.8% |  |
| CN(C)CCC(O)(Cc1ccccc1)c1ccccc1 (stereo unspecified) | 102% | 105% | 103% | 110% | 99.6% | 113% | 99.8% | 109% |  |
| CCCCCCCCCCCCCCCCCC1=NCCN1C(=O)OCCO | -10.5% (active) | 19.3% | 68.1% | 28.2% | 61.7% | -35.3% (active) | 11.6% | 51.4% | 76% |
| Cl.Fc1c[c-]c(-c2ccccn2)c(F)c1.[Pt].c1ccc([PH+](c2ccccc2)c2ccccc2[PH+](c2ccccc2)c2ccccc2)cc1 | -6.47% (active) | -44.5% (active) | -94.3% (active) | -97.3% (active) |  | -77.9% (active) | -50.3% (active) | -35.5% (active) | -96.4% (active) |
| O=C(Oc1ccc[nH]c1=O)c1cc([N+](=O)[O-])cc([N+](=O)[O-])c1 | 136% | 93.6% | 106% | 110% | 116% | 162% | 124% | 114% |  |
| O=C(NCCOCCOCCOCCNC(=O)c1cc2c(o1)C(=O)c1ccccc1C2=O)NC12CC3CC(CC(C3)C1)C2 | 14.8% | 1.25% (active) | -69.9% (active) | -72.8% (active) |  | 6.23% (active) | -30.3% (active) | 8.9% (active) | -32% (active) |
| Clc1ccc(-c2nc(NCCc3ccccc3)nc3c(NCCc4ccccc4)cnn23)cc1 | 72% | 47.5% | 91.2% | 7.73% (active) | 75.8% | 71.5% | 76.6% | 74.5% | 48.9% |
| CCCCS(=O)(=O)Oc1ccc(-c2nc(C)c(C(=O)OCC)s2)cc1C=O | -14.3% (active) | 45.4% | 94.5% | 75.2% | 109% | 42.6% | 63.6% | 69% |  |
| Cc1cc(C)on1 | 70.8% | 92.4% | 116% | 98% | 111% | 110% | 102% | 109% |  |
| NS(=O)(=O)Oc1ccc(NC(=O)C23CC4CC(CC(C4)C2)C3)cc1Cl | 99% | 98.4% | 101% | 83.9% |  | 95.9% | 95.5% | 93.6% | 103% |
| Cl.Fc1c[c-]c(-c2ccccn2)c(F)c1.[Pt].c1ccc([PH+](C[PH+](c2ccccc2)c2ccccc2)c2ccccc2)cc1 | -25.4% (active) | -19.6% (active) | -81.8% (active) | -93.4% (active) |  | -75.9% (active) | -25.2% (active) | -38.8% (active) | -93.8% (active) |
| OCCCCc1nccc2c1[nH]c1ccccc12 | 140% | 102% | 98.4% | 89.6% | 112% | 81.9% | 106% | 108% | 105% |
| Cc1cc(-c2noc(C(F)(F)F)n2)ccc1N1CCN(c2cc(C(=O)N(C)C)no2)CC1 | 52.9% | 68.1% | 102% | 64.9% |  | 92.1% | 89.1% | 69.5% | 83.9% |
| O=C(CCc1nc(-c2cccc(Cl)c2)no1)Nc1ccccn1 | 89.1% | 106% | 100% | 107% | 104% |  | 93.8% | 95% | 108% |
| COc1ccc(/C=C2\COc3ccc(O)cc3C2=O)cc1OC | 1.44% (active) | 46.4% | 86.8% | 92.8% | 93.1% | 89.5% | 80.4% | 98.4% | 28.4% |
| CCOC(=O)c1sc(-c2ccc(OS(=O)(=O)c3ccc(C(C)(C)C)cc3)c(C=O)c2)nc1C | 14.5% | 38.2% | 64.3% | 39.2% | 85.5% |  | 52.9% | 32.4% | 30% |
| CCCCOc1nc2ccc(Cl)cc2cc1/C=C/C(=O)/C=C1/CC(c2cc3cc(Cl)ccc3nc2OCCCC)Nc2ccccc2N1 (stereo unspecified) | 91.2% | 101% | 93.8% | 101% | 86.1% | 67.2% | 91.1% | 98.3% | 102% |
| NS(=O)(=O)Oc1ccc(-c2sc3cc(O)ccc3c2C(=O)c2ccc(OCCN3CCCCC3)cc2)cc1 | 4.91% (active) | 63.9% | 87.2% | 58.4% |  | 75.6% | 37.8% | 80.4% | 62.6% |
| CC(=O)Nc1ccc(C(=O)/C=C/c2ccccc2)cc1 | 49.6% | 75.1% | 94.6% | 99.9% | 105% | 77% | 98.8% | 94.2% | 77.3% |
| CCOC(=O)N1CCc2c(sc3c2C(=O)N[C@H](c2ccc(OC)cc2)N3)C1 | 87.7% | 89.2% | 108% | 102% | 65.4% | 107% | 98.7% | 102% | 102% |
| CCN(CC)CCOc1ccc(/C(=C(\C)c2ccc(OC)c(F)c2)c2ccc(Cl)cc2)cc1 | 29.8% | 76.7% | 72.9% | 73.1% | 91.1% | 72.2% | 70% | 82.3% | 89% |
| O=C(/C=C/c1ccccc1)c1ccc2ccccc2c1 | 48.1% | 100% | 106% | 97% | 103% | 76.2% | 145% | 101% |  |
| C=C1C(=O)O[C@H]2[C@H]1CC/C(COC(=O)/C=C\C(=O)NCc1ccc(Cn3c(=O)sn(CCCC)c3=O)cc1)=C\CC[C@@]1(C)O[C@@H]21 | -24.7% (active) | 2.61% (active) | -78.9% (active) | -81.8% (active) | 55.7% | -100% (active) | -20.4% (active) | -9.25% (active) | -80.5% (active) |
| CCn1c(Sc2nnc(NC(=O)CSC(=S)N3CCCCC3)s2)nc2c1c(=O)n(C)c(=O)n2C | 44.8% | 92.8% | 93.6% | 84% |  | 78.5% | 91.4% | 42.2% | 56.5% |
| N=C(N)c1ccc(-c2ccc(-c3ccc(Cl)cn3)s2)cc1 | 6.63% (active) | 38% | 52.2% | 40% |  | 14.4% | 63.2% | 62.4% | 4.7% (active) |
| O=C1Nc2ccccc2/C1=N/N=C/c1ccc(OC2OC(CO)C(O)C(O)C2O)cc1 (stereo unspecified) | 116% | 102% | 98.2% | 115% |  | 116% | 98.9% | 106% | 113% |
| CN1C(=O)CCC(N2C(=O)c3cccc(NCCOCCOCCNC(=O)c4cc5c(o4)C(=O)c4ccccc4C5=O)c3C2=O)C1=O (stereo unspecified) | 7.99% (active) | 2.72% (active) | -85.5% (active) | -95.3% (active) |  | -20.1% (active) | -22.8% (active) | 45.1% |  |
| N=c1ccn2c(n1)OC1C(O)C(CO)OC12 (stereo unspecified) | 181% | 28.8% |  | 52.4% | 47% | 12.6% | 85.2% | 31.8% | 67.1% |
| N=C(N)c1ccc(-c2ccc(/C=C/c3ccccc3)s2)cc1 | 1.05% (active) | 8.3% (active) | 13.1% | -24.8% (active) |  |  | 57.4% | -12.5% (active) | -25.5% (active) |
| N=C(N)c1ccc(-c2ccc(-c3ccc(Cl)c(Cl)c3)o2)nc1 | 1.79% (active) | -16.1% (active) | 39% | -68.4% (active) |  | 22.3% | 94.8% | 32.2% |  |
